Bioassay records: PubChem BioAssay, The Scripps Research Institute Molecular Screening Center
In the library only some 1.8% were active in any assay of this set; here they are far more common.
Fam108B inh: mouse Fam108B serine hydrolase inhibitors, primary screen, counter-screen for RBBP9 inhibitor project, biochemical, fluorescence polarization; recombinant Fam108B, FP-Rh probe fluorescence polarization; inhibition, % at 9.51 µM; 0.33% of 300,000 active;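 active = inhibition above the screen mean inhibition plus 3 SD, computed separately per campaign, cut at about 18% in these data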;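 note: inhibitors lower polarization as less probe binds the enzyme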
LYPLA2 counter: LYPLA2 inhibitors, primary screen, counter-screen for PME1 inhibitor project, biochemical, fluorescence polarization, FP-Rh probe ABPP; 0.38% of 320,000 active; recombinant LYPLA2; inhibition, % at 5.9 µM;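 active = inhibition above the screen-wide mean plus 3 SD, limit set per campaign, cut at about 26% in these data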;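 note: 0% = LYPLA2 with DMSO and 100% = wells lacking LYPLA2 enzyme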
LYPLA1 inh: LYPLA1 inhibitors, primary screen, counter-screen for PME1 inhibitor project, biochemical, fluorescence polarization, FP-Rh probe ABPP | 0.16% of 320,000 active | inhibition, % at 5.9 µM | recombinant LYPLA1;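 active = inhibition above the mean of all tested compounds plus 3 SD, set per campaign, cut at about 14% in these data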;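 note: inhibitors block serine hydrolase probe labeling of LYPLA1 so polarization falls; 0% = enzyme with DMSO and 100% = wells lacking LYPLA1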
PME-1 inh: PME-1 inhibitors via competitive probe labeling, primary screen, biochemical, fluorescence polarization, FP-Rh probe, HTS. Protein phosphatase methylesterase 1 (Homo sapiens), Q9Y570. AID 2130, 2009. recombinant PME-1. 0.53% of 320,000 active. inhibition, % at 5.9 µM;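 active = inhibition above the campaign mean of all compounds plus 3 SD, cut at about 26% in these data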;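 note: competitive labeling of PME-1 active site by serine hydrolase directed probe; 0% = PME-1 with DMSO and 100% = wells lacking PME-1 enzyme; inhibitors block probe labeling so polarization falls and inhibition rises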
PAD4 inh: human PAD4 inhibitors, primary screen, biochemical, fluorescence polarization, 1536-well format | recombinant PAD4, RCA probe fluorescence polarization | AID 485272, 2010 | inhibition, % at 6.36 µM | 0.41% of 330,000 active | Protein-arginine deiminase type-4 (Homo sapiens), Q9UM07;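 active = percent inhibition above a cutoff equal to the mean of all tested compounds plus 3 SD, cut at about 15% in these data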;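 note: 0% = PAD4 with RCA probe and DMSO and 100% = probe without PAD4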
Target sequence (Q9UM07 whole entry, looked up): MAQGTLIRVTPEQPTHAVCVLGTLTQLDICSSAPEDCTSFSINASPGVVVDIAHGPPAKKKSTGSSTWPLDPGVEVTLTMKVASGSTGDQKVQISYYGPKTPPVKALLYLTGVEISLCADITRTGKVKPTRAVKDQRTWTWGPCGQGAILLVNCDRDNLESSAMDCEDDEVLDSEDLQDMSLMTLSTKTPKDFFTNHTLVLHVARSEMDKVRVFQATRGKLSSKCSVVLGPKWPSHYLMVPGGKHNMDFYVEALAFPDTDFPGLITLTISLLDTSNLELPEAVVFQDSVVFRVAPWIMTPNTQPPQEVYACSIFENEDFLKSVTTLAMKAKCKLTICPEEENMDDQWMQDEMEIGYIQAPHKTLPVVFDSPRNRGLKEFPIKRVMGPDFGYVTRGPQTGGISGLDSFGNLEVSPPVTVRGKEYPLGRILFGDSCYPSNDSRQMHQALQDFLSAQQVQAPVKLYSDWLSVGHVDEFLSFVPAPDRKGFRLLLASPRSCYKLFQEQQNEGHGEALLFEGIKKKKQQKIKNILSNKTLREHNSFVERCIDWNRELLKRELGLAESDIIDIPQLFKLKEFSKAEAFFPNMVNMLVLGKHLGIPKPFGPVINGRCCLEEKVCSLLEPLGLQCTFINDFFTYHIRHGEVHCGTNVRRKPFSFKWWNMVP
GSTO1 counter: inhibitors of recombinant GSTO1, primary screen, counter-screen for RBBP9 inhibitor project, biochemical, fluorescence polarization; Glutathione S-transferase omega-1 (Homo sapiens), P78417; activity-based probe fluorescence polarization; inhibition, % at 5.96 µM; 1.1% of 300,000 active; AID 1974, 2009;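 active = inhibition above the campaign mean inhibition plus 3 SD, cut at about 35% in these data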;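 note: 0% = GSTO1-1 with DMSO and 100% = wells lacking GSTO1-1 enzyme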
LYPLA1 conf: LYPLA1 inhibitors, retest, confirmation, counter-screen for PME1 inhibitor project, biochemical, fluorescence polarization, FP-Rh probe ABPP; recombinant LYPLA1; inhibition, % at 5.9 µM; 69% of 480 active; AID 2233, 2010; shares compounds with LYPLA1 inh;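 active = mean inhibition across replicates above the hit cutoff set in the primary screen, cut at about 15% in these data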;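 note: loss of FP-Rh probe labeling of LYPLA1 seen as lower polarization; 0% = LYPLA1 with DMSO and 100% = wells lacking LYPLA1 enzyme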
LYPLA2 conf: LYPLA2 inhibitors, retest, confirmation, counter-screen for PME1 inhibitor project, biochemical, fluorescence polarization, FP-Rh probe ABPP; shares compounds with LYPLA2 counter; recombinant LYPLA2; inhibition, % at 5.9 µM; 72% of 1,100 active; AID 2232, 2010;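 active = mean inhibition across replicates above the hit cutoff set in the primary screen, cut at about 26% in these data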;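 note: blocked labeling of the enzyme by serine hydrolase FP-Rh probe lowers polarization; 0% = enzyme with DMSO and 100% = wells lacking LYPLA2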
An asterisk follows results filed as active; . = no result given; ! = not active in a repeat.

SMILES	Fam108B inh	LYPLA2 counter	LYPLA1 inh	PME-1 inh	PAD4 inh	GSTO1 counter	LYPLA1 conf	LYPLA2 conf
O=C(N/N=C\c1ccc([N+](=O)[O-])o1)C1COc2ccccc2O1 (stereo unspecified)	11.0	2.9	1.5	3.6	-1.4	28.4	.	.
CSC(=NC#N)N1CCN(C(c2ccccc2)c2ccccc2)CC1	-0.1	20.8	19.6*	-3.0	-9.2	2.2	24.1*	.
O=[N+]([O-])c1cnccc1Nc1cccc(F)c1	-3.5	-3.7	0.2	-8.1	-1.7	8.4	.	.
O=C1CCCC2=C1C(c1ccc(O)cc1)c1c(ccc3ccccc13)N2 (stereo unspecified)	2.6	1.2	-3.1	6.1	5.1	1.9	.	.
O=C(CC(=O)N1CCN(c2ccccn2)CC1)Nc1ccc2nc3n(c(=O)c2c1)CCCCC3	0.7	2.6	1.6	2.2	3.2	6.9	.	.
CN(Cc1ccc(C(F)(F)F)cc1)C(=O)c1ccc(Oc2ccccc2)cc1	-0.3	28.9*	10.9	0.1	0.5	-5.3	.	24.1
N=C1/C(=C/c2coc3ccccc3c2=O)C(=O)N=C2SC(c3ccco3)=NN12	16.8	-0.9	-6.6	-5.8	-1.0	-49.3	.	.
CC1CC(C)CN(S(=O)(=O)c2ccc3c(c2)CC(C)N3C(=O)C2CC2)C1 (stereo unspecified)	-0.7	1.0	28.7*	11.5	-1.1	-0.7	31.1*	.
OC(CN1CCN(c2cccc(C(F)(F)F)c2)CC1)c1c[nH]c2ccccc12 (stereo unspecified)	5.7	56.6*	22.6*	5.3	-3.2	-4.5	29.7*	48.9*
CCN(CC(=O)Nc1ccc(NC(C)=O)cc1)C(=O)c1ccc(NC2CC2)c([N+](=O)[O-])c1	0.0	3.0	0.9	1.1	2.7	-4.3	.	.
O=C(Nc1ccc(S(=O)(=O)N2CCOCC2)cc1)c1ccccc1Br	-5.5	-1.3	-0.2	-0.7	-0.1	-3.6	.	.
CC(=O)Nc1nc2cc3c(cc2s1)OCO3	0.8	2.1	0.2	0.8	1.5	-6.3	.	.
Cc1ccc(-n2nc3c(=O)n(CC(=O)NCCC4=CCCCC4)nc(C)c3c2C)cc1	9.7	-1.3	-1.7	-1.9	3.2	1.1	.	.
CC(=O)Nc1ccc(S(=O)(=O)NCC(=O)OCC(=O)NNC(=O)c2ccccc2)cc1	.	-0.1	-0.5	-1.1	2.3	.	.	.
NS(=O)(=O)c1ccc(CCNC(=O)c2cc([N+](=O)[O-])ccc2N2CCCCC2)cc1	-1.2	30.0*	78.2*	2.5	2.4	1.9	77.3*	14.3
O=C(CN1CCN(C(=O)c2ccco2)CC1)Nc1cc(C(F)(F)F)ccc1Cl	-3.4	10.7	91.2*	0.2	3.9	-2.1	91.8*	.
O=C(c1cc(COc2cccc(C(F)(F)F)c2)on1)N1CCC(Oc2cccnc2)CC1	-0.6	34.7*	39.6*	7.6	5.0	0.8	50.2*	37.7*
COc1ccc(C(=O)NC(=S)Nc2ccc(CN3CCOCC3)cc2)cc1Cl	-2.7	59.9*	21.6*	2.5	-2.7	3.2	20.9*	46.0*
O=C(CCCCCN1C(=O)c2ccccc2C1=O)Nc1ccc(S(=O)(=O)N2CCCCC2)cc1	-7.6	41.8*	26.4*	3.9	-6.3	3.6	29.7*	41.5*
COc1ccc(N2CCN(C(=O)CNC(=O)c3cn(-c4ccccc4OC)c(=O)c4ccccc34)CC2)cc1	-1.5	76.3*	15.4*	3.1	-2.8	2.6	25.7*	81.0*
Cc1cc(SCC(=O)Nc2cccc(S(=O)(=O)NC3=NCCCCC3)c2)nc2ccccc12	-6.6	1.1	19.1*	7.5	0.9	-28.8	28.9*	.
Cc1cccc(C)c1NC(=O)CNC(=O)CNC(=O)c1ccc2c(c1)OCO2	-0.8	1.9	-3.1	5.0	0.1	-5.5	.	.
CCOC(=O)CCc1c(C)nc(SCc2ccc(C(=O)O)cc2)c(C#N)c1C	-1.0	43.3*	20.4*	-0.8	-0.5	4.3	39.4*	58.9*
O=c1[nH]n2c(=O)c3c([nH]c2c1N=Nc1cccc(C(F)(F)F)c1)CCCC3	9.0	0.8	16.3*	71.2*	-0.6	3.3	15.0*	.
O=C(Nc1ccc(Oc2c(F)c(F)c(F)c(F)c2F)cc1)OC1CCN2Cc3ccccc3N=C12 (stereo unspecified)	-3.7	-8.4	-3.5	-3.3	4.5	-6.3	.	.
SMILES	Fam108B inh	LYPLA2 counter	LYPLA1 inh	PME-1 inh	PAD4 inh	GSTO1 counter	LYPLA1 conf	LYPLA2 conf
Cc1ccc(S(=O)(=O)Nc2c(C)n(C)n(-c3ccccc3)c2=O)c(C)c1	2.1	-1.0	0.3	6.0	1.3	2.7	.	.
COc1ccc(-c2cn(CCO)c(-c3ccc(Cl)nc3)n2)cc1	-0.2	3.9	3.3	3.2	-3.2	4.4	.	.
COc1ccc(-c2nc(CC(=O)Nc3cccc(S(=O)(=O)NC4=NCCC4)c3)cs2)cc1	.	1.8	16.2*	-1.8	-0.9	.	-1.2	.
CC1CC(C)CN(S(=O)(=O)c2ccc3c(c2)CC(C)N3C(=O)C2CCC2)C1 (stereo unspecified)	0.0	14.0	54.5*	2.8	-0.3	-2.2	54.2*	.
COc1ccc(CN2CCN(Cc3cccc(Oc4ccccc4)c3)CC2)c(OC)c1OC	2.7	26.3*	21.1*	0.3	1.7	-1.1	31.2*	21.3
CCOC(=O)CSc1nnc(CSc2nc3sc4c(c3c(=O)[nH]2)CCCC4)n1-c1ccccc1	0.6	77.5*	15.8*	3.4	1.8	-34.6	15.4*	80.0*
O=C(O)CC/C(=N/NC(=O)CNC(=O)Cc1ccccc1)c1ccccc1	-1.0	1.1	-2.1	-3.4	0.3	11.4	.	.
CCC(=O)N1CCN(c2ccc(NC(=S)NC(=O)c3ccc(OC)c([N+](=O)[O-])c3)cc2)CC1	1.5	62.6*	56.1*	7.1	-2.4	7.4	70.5*	81.2*
CCCCc1ccc(S(=O)(=O)N/N=C(/C)c2ccncc2)cc1	-4.2	2.1	-0.6	-0.8	3.0	-3.6	.	.
O=C1Cc2ccccc2C(c2ccc(Br)cc2)N1 (stereo unspecified)	-2.0	30.4*	21.5*	-0.7	-0.7	7.8	28.6*	26.9*
O=S(=O)(Nc1ncccn1)c1ccc(NC(=S)N2CCN(Cc3ccc(F)cc3Cl)CC2)cc1	-2.6	0.4	3.7	0.0	-1.1	2.5	.	.
